About 50,000 (12%) of roughly 420,000 compounds were called active. Inconclusive results (about 26%) are left out. Calls come from the whole dose curve; as a rule, active = well fitted inhibition curve with a large enough effect; inconclusive = small, poorly fitted or top-dose-only effect; inactive = flat fitted curve, though single readings scatter. Shown is part of a subset that was picked to be rich in actives. Where a call stands in place of a potency, no number is given.
test: qHTS for Inhibitors of human tyrosyl-DNA phosphodiesterase 1 (TDP1): qHTS in cells in presence of CPT; details: chicken DT40 Tdp1-/-;hTDP1 cells + 20 nM CPT, ATP luminescence, 48 h; series mostly up to 46.2 µM; note: nearly all actives have a fitted effect of over 55% in size
Procedure, shortened: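 Chicken DT40 Tdp1-/- cells complemented with human TDP1, 400 cells/well, exposed to compounds plus 20 nM camptothecin for at least 48 h at 37 C; viability read as ATP content by CellTiter-Glo luminescence.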
Potency is the fitted concentration of half-maximal effect.

Row | Structure (SMILES) | Potency
1 | COc1cccc(/C=C2\C=C(c3ccc(C)cc3)OC2=O)c1OC(C)=O | inactive
2 | CCOC(=O)c1ccccc1NC(=O)c1nn(-c2ccc(OC)c(Cl)c2)c(=O)c2c1c1ccccc1n2C | inactive
3 | O=C(c1ccc(CSc2ccccc2)cc1)N1CCCCCC1 | inactive
4 | CC(=O)c1cccc(NC(=O)CN2C(=O)c3cccnc3Oc3ccc(Cl)cc32)c1 | 18.4 µM (active)
5 | Cc1ccc(Cl)cc1NC(=O)COC(=O)C1CCCCC1 | inactive
6 | COCCNc1cc(NCCOC)c([N+](=O)[O-])cc1[N+](=O)[O-] | inactive
7 | COc1cc2c(cc1NC(=O)CN1CCN(S(=O)(=O)c3ccc(F)cc3)CC1)oc1ccccc12 | inactive
8 | O=c1c([N+](=O)[O-])cccn1Cc1ccc(F)cc1Cl | 11.6 µM (active)
9 | O=C(COC(=O)c1ccccc1)Nc1cccc(S(=O)(=O)N2CCOCC2)c1 | inactive
10 | O=C(OCc1cn(-c2ccc(Cl)c(Cl)c2)nn1)c1ccccc1Cl | inactive
11 | COc1cccc2cc(C(N)=O)/c(=N\NC(=O)c3ccccc3)oc12 | inactive
12 | COC(=O)[C@@]1(Cc2ccc(OC)cc2)[C@H]2c3cc(C(=O)N4CCCC4)n(Cc4ccc(OC(F)(F)F)cc4)c3C[C@H]2CN1C(=O)c1ccccc1 | 16.4 µM (active)
13 | CSCCNC(=O)c1ccc2nc(Cc3ccccc3F)oc2c1 | inactive
14 | Cc1cccc(N2CCN(c3ccc(C(N)=O)cc3[N+](=O)[O-])CC2)c1C | inactive
15 | O=C(CSc1ccc(Cl)cc1)NC1CC1 | inactive
16 | COc1ccc(-c2c(-c3ccc(OC)cc3O)nc(C)nc2C(F)(F)F)cc1 | inactive
17 | C=C1C=C(C(F)F)n2ncc(C(=O)NCCc3ccccc3OC)c2N1 | 15.8 µM (active)
18 | CN(CC(=O)NC(=O)Nc1ccccc1F)Cc1ccccc1 | inactive
19 | CCOC(=O)c1c(NC(=O)c2cc(CC)on2)sc(C(C)=O)c1C | inactive
20 | C/C=C/C(=O)OCC(=O)Nc1ccc(F)cc1Cl | inactive
21 | O=C(NCc1cccs1)c1ccc(CS(=O)Cc2ccccc2Cl)o1 (configuration not stated) | inactive
22 | Cc1ccc(N2CCN(C(=O)CCc3c(C)nc4c(c3C)c(=O)n(C)c(=O)n4C)CC2)c(C)c1 | inactive
23 | CCCC(=O)Nc1nnc(-c2ccccc2)o1 | inactive
24 | C=CCC[C@@H](Cc1ccc(F)cc1)C(=O)OC[C@@H](C)NC(=O)[C@H](CC=C)CC(=O)N(CCO)Cc1ccccc1 | 13 µM (active)
25 | CCOC(=O)/C(C#N)=C/c1cn(CCC(=O)O)nc1-c1ccc(Br)cc1 | inactive
26 | Cc1ccc2c(c1)C1C[N+](C)(CC(=O)c3ccccc3)CCC1N2C(=O)c1ccccc1Cl (configuration not stated) | inactive

Row | Structure (SMILES) | Potency
27 | Cc1nc2ccccc2c(=O)n1-c1ccc(NS(=O)(=O)c2ccc(F)cc2F)cc1 | inactive
28 | COc1ccc(Cl)cc1NC(=O)CCn1c(=O)c2cccn2c2ccccc21 | 20.6 µM (active)
29 | O=C(CNC(=O)c1ccc2ccccc2c1)Nc1ncccc1O | inactive
30 | S=C(NCc1cccnc1)Nc1ccc(Cl)cc1Cl | inactive
31 | CC(OC(=O)c1cc2ccccc2o1)C(=O)Nc1ccc(N2CCOCC2)cc1 (configuration not stated) | inactive
32 | C=CCOc1c(Br)cc(/C=N\n2nnnc2N)cc1OC | inactive
33 | Cc1ccccc1OCC(=O)N(Cc1cccc(F)c1)C1CCS(=O)(=O)C1 (configuration not stated) | inactive
34 | Cc1noc(C)c1C(=O)N1CCOCC1 | inactive
35 | COc1ccc(OCCCC(=O)Oc2ccc(OC)cc2)cc1 | inactive
36 | CCCC(c1nnnn1C(C)(C)C)N1CCN(Cc2ccccc2)CC1 (configuration not stated) | inactive
37 | O=C(COc1ccccc1Cl)N1CCCCCCC1 | inactive
38 | Cc1cccc(S(=O)(=O)c2cn(Cc3ccccc3)c3cc(N4CCOCC4)c(F)cc3c2=O)c1 | 6.51 µM (active)
39 | CS(=O)(=O)C1=NN2C(=N)/C(=C\c3ccc(OCCOc4ccccc4)cc3)C(=O)N=C2S1 | inactive
40 | O=C1NC(=O)C(CCc2ccccc2)(c2ccccc2)N1 (configuration not stated) | inactive
41 | COc1ccc(C(=O)NC(=S)N2CCCCC2c2cccnc2)cc1OC (configuration not stated) | inactive
42 | Cc1cc(=O)[nH]c(N/N=C/c2ccc3c(c2)OCCO3)n1 | inactive
43 | O=C(Nc1ccc(F)cc1)c1cc2c(s1)CCCC2 | inactive
44 | CCCCCCCN=C(C)c1ccccc1O | inactive
45 | CC(C)CN1C(=O)CN(S(C)(=O)=O)CC1(C)C(=O)NCc1ccccc1 (configuration not stated) | inactive
46 | COc1c(C)cccc1C(=O)Nc1cc(Cl)ccc1N1CCOCC1 | inactive
47 | O=C(N/C(=C\c1ccc([N+](=O)[O-])cc1)C(=O)N1CCCCC1)c1ccco1 | inactive
48 | CCOc1ccccc1-c1nc(CN2CCC(C(=O)N3CCOCC3)CC2)c(C)o1 | inactive
49 | COc1cccc(NC(=O)CSc2cc(=O)n(C)c3ccc(Cl)cc23)c1 | 23.1 µM (active)
50 | O=C(NC1CCCCC1)c1ccc2c(=O)n(CC3CCCO3)c(=O)[nH]c2c1 (configuration not stated) | inactive
51 | O=C(NCC1CCCO1)c1cc2c([nH]c3ccccc32)c(-c2ccc(F)cc2)n1 (configuration not stated) | 2.06 µM (active)
52 | Cc1cccnc1NC(=O)Cn1c(=O)oc2ccccc21 | inactive

Row | Structure (SMILES) | Potency
53 | COc1cc(C2/C(=C(\O)c3ccc4c(c3)CC(C)O4)C(=O)C(=O)N2Cc2ccco2)ccc1O (configuration not stated) | inactive
54 | COCCNc1ncnc2ccc(-c3ccccc3CN(C)C)cc12 | inactive
55 | Cc1onc(-c2ccccc2Cl)c1C(=O)OCc1nnc(-c2ccccc2)o1 | 18.4 µM (active)
56 | O=C(NCCCN1CCCCCC1)C1CC(=O)N(C2CCCC2)C1 (configuration not stated) | inactive
57 | Cc1nn(Cc2ccc(F)cc2)c(C)c1NC(=O)c1cc(CC(C)C)on1 | 20.6 µM (active)
58 | CC(C)Sc1ncnc2c1cnn2-c1ccccc1 | inactive
59 | Cc1ccc(-n2c(C)cc(C(=O)CN3C(=O)C(=O)N(C4CCCC4)C3=O)c2C)cc1 | 20.6 µM (active)
60 | Cn1cc(CN2CCC(C(O)CCc3ccccc3)CC2)c(-c2ccccc2F)n1 (configuration not stated) | inactive
61 | COc1ccccc1CNC(=O)COC(=O)c1cccs1 | inactive
62 | CC(C)=C1SC(N2CCN(c3ccc(C)c(Cl)c3)CC2)=NC1=O | inactive
63 | Cc1ccc(C)c(NC(=O)CN(C)C(=O)c2ccc3ncsc3c2)c1 | inactive
64 | Cc1nn(C)c(Oc2ccc(Cl)cc2)c1C=O | inactive
65 | CCc1ccc(NC(=O)c2cc(S(=O)(=O)N3CCCC(C)C3)cn2C)cc1 (configuration not stated) | inactive
66 | COc1ccccc1CNC(=O)COn1nnc2ccc(S(=O)(=O)N3CCOCC3)cc21 | inactive
67 | O=C(CSc1ccccc1F)NC1CCS(=O)(=O)C1 (configuration not stated) | inactive
68 | Cc1ccc(S(=O)(=O)N2CCCCC2)cc1NC(=O)[C@@H]1CCCN1C(=O)c1cccs1 | inactive
69 | CC(=O)N1CCN(C(=O)c2cccc(S(=O)(=O)Nc3ccc(C)cc3)c2)CC1 | inactive
70 | Cc1ccc2c(c1)nnc1nnc(SCC(=O)O)n12 | inactive
71 | COc1ccccc1N(CC(=O)Nc1c(C)n(C)n(-c2ccccc2)c1=O)S(=O)(=O)c1ccccc1 | inactive
72 | COc1cccc2c(O)cc(=O)n(C)c12 | inactive
73 | CCCc1cc(=O)oc2c(C)c(OCC(=O)NCc3ccccn3)ccc12 | inactive
74 | C=CCn1c(=N)n(CC(O)COc2ccc(OC)cc2)c2ccccc21 (configuration not stated) | 16.4 µM (active)
75 | COc1ccccc1OCc1nc2ccccc2s1 | inactive
76 | CCc1ccccc1OCCSc1nc(-c2cccs2)nc2cc(=O)[nH]n12 | inactive
77 | O=C(COC(=O)c1ccccc1NC(=O)c1ccco1)Nc1ccc2c(c1)OC(F)(F)O2 | inactive
78 | Cc1nn(-c2ccccc2)c(C)c1NC(=O)COC(=O)c1cc(Cl)ccc1O | inactive

Row | Structure (SMILES) | Potency
79 | O=C(CC1CCCCC1)NCc1ccccc1 | inactive
80 | COc1ccc(-c2cc(=O)oc3cc(OCC(=O)N[C@@H](Cc4c[nH]c5ccccc45)C(=O)O)ccc23)cc1 | inactive
81 | COc1cc(SC#N)ccc1N=Cc1c(C)[nH]n(-c2ccc(C)cc2)c1=O | 2.59 µM (active)
82 | O=C1CC2(CCCC2)Oc2ccc(Cl)cc21 | inactive
83 | COc1ccc(NC(=O)c2ccccc2[N+](=O)[O-])cc1OC | inactive
84 | CC(C)Oc1ccc(CCC(=O)NNC(=S)NCc2ccccc2)cc1 | inactive
85 | Cc1cc(-c2n[nH]c(=S)n2/N=C/C(Br)=C/c2ccccc2)n[nH]1 | 1.64 µM (active)
86 | Cc1ccc(S(=O)(=O)N2CCC(C(=O)N3CCCCCCC3)CC2)cc1 | 20.6 µM (active)
87 | C=CC[C@@H](CC(=O)N[C@H](CO)Cc1ccccc1)C(=O)N[C@@H](COC(=O)[C@@H](CC=C)Cc1ccc(F)cc1)Cc1c[nH]c2ccccc12 | 16.4 µM (active)
88 | COc1ccc(-c2noc(CSc3nnc(-c4ccccc4)n3-c3ccc(F)cc3)n2)c(OC)c1 | 11.6 µM (active)
89 | Cc1cccc(CSc2ccc(-c3cccs3)nn2)c1 | inactive
90 | CCCCC(O)C1=C[N+](=O)CC=C1 (configuration not stated) | inactive
91 | COc1ccccc1/C=C/C(=O)NC(=S)N1CCOCC1 | inactive
92 | Cc1nc(C)c(C(=O)N(c2ccc(C)c(C)c2)C(C(=O)NCc2ccco2)c2ccccc2)s1 (configuration not stated) | inactive
93 | O=C(CCc1ccccc1F)N1CCN(c2ccccc2)CC1 | inactive
94 | Cc1nc(NCCN)c(C#N)c2c1COC(C)(C)C2 | inactive
95 | O=C(c1cc(C2CCCCN2S(=O)(=O)c2ccccc2)on1)N1CCOCC1 (configuration not stated) | inactive
96 | COc1cc([N+](=O)[O-])ccc1NC(=O)COC(=O)CCOc1ccc(C)cc1 | 6.51 µM (active)
97 | CC1=Nc2cc(C(=O)N3CCC(C)CC3)ccc2Sc2ccc(Cl)cc21 | 14.6 µM (active)
98 | O=C(Nc1nnc(-c2ccc(Cl)cc2)o1)c1ccccc1Br | 23.1 µM (active)
99 | O=C(CNC(=O)COc1ccccc1)NCCc1ccccn1 | inactive
100 | CCc1ccc(C2C(C#N)=C(N)Oc3n[nH]c(CC(=O)OC)c32)cc1 (configuration not stated) | inactive
101 | O=C(Nc1ccccc1)/C(=C\c1ccco1)NC(=O)c1ccco1 | inactive
102 | O=C(CCNS(=O)(=O)c1ccc(Br)s1)NCc1ccccc1Cl | inactive

— PubChem BioAssay AID686979 (National Center for Advancing Translational Sciences (NCATS), 2013)
